Data reported in ChEMBL document CHEMBL1961873, “Compounds: GSK PKIS; Assays: Nanosyn kinase panel” (2012).

Experiments:
[1] = target: T1, Serine/threonine-protein kinase Nek9 (Homo sapiens) (UniProt Q8TD19); conditions: at 1 µM;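 also: each value is a mean percent inhibition of NEK9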
T1 sequence (whole entry): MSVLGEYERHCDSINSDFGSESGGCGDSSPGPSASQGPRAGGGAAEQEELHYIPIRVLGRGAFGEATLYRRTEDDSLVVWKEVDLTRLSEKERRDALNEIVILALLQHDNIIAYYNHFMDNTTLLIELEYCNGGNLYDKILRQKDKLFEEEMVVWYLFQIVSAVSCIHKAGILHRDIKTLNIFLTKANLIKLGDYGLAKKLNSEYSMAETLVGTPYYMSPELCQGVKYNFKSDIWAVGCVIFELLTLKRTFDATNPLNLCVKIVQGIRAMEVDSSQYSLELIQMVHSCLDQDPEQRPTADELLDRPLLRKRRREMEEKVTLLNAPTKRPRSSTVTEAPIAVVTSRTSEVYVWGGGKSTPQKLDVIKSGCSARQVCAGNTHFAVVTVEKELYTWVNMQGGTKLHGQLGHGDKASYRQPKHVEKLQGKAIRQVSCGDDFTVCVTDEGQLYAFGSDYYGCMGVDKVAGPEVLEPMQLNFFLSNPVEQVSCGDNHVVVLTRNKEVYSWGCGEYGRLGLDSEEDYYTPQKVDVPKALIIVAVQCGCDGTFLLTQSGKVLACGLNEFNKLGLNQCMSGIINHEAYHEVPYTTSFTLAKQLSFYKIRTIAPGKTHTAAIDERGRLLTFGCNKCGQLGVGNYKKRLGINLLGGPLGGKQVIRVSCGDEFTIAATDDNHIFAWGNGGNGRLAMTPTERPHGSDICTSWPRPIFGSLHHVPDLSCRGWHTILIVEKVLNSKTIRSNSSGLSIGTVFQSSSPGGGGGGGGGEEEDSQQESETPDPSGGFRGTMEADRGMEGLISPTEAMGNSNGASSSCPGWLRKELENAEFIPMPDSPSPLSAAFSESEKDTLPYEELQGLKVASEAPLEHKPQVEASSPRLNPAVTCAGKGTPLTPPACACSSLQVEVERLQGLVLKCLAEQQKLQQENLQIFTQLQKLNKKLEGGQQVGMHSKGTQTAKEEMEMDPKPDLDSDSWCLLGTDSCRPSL

[2] = target: Serine/threonine-protein kinase PLK1 (Homo sapiens) (UniProt P53350); conditions: at 0.1 µM
[3] = target: Serine/threonine-protein kinase PLK1 (Homo sapiens) (UniProt P53350); conditions: at 1 µM
[4] = target: T2, Dual specificity protein kinase TTK (Homo sapiens) (UniProt P33981); conditions: at 0.1 µM
T2 sequence (whole entry): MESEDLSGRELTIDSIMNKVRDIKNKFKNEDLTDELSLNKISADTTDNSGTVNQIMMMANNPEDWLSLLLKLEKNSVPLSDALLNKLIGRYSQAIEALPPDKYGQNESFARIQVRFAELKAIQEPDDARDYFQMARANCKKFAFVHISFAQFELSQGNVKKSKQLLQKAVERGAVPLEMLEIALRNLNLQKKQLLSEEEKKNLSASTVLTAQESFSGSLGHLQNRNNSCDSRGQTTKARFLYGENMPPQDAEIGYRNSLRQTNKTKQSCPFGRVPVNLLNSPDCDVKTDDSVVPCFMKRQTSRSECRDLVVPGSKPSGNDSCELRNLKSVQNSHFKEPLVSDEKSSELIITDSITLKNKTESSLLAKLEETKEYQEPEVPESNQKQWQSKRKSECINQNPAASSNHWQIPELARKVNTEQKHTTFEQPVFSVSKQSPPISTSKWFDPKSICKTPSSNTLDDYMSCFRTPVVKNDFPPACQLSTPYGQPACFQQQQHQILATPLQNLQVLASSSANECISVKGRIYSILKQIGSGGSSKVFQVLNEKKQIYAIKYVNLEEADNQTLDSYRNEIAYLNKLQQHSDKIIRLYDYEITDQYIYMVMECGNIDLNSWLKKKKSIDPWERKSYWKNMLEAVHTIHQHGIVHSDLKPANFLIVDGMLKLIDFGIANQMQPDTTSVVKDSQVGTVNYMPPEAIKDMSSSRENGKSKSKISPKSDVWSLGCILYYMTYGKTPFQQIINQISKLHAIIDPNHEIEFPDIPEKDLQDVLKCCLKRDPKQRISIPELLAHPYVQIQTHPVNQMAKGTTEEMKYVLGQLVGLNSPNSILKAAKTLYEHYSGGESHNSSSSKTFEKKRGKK

[5] = system: T3, Receptor-type tyrosine-protein kinase FLT3 (Homo sapiens), P36888 [D835Y]; conditions: at 1 µM
T3 sequence (whole entry): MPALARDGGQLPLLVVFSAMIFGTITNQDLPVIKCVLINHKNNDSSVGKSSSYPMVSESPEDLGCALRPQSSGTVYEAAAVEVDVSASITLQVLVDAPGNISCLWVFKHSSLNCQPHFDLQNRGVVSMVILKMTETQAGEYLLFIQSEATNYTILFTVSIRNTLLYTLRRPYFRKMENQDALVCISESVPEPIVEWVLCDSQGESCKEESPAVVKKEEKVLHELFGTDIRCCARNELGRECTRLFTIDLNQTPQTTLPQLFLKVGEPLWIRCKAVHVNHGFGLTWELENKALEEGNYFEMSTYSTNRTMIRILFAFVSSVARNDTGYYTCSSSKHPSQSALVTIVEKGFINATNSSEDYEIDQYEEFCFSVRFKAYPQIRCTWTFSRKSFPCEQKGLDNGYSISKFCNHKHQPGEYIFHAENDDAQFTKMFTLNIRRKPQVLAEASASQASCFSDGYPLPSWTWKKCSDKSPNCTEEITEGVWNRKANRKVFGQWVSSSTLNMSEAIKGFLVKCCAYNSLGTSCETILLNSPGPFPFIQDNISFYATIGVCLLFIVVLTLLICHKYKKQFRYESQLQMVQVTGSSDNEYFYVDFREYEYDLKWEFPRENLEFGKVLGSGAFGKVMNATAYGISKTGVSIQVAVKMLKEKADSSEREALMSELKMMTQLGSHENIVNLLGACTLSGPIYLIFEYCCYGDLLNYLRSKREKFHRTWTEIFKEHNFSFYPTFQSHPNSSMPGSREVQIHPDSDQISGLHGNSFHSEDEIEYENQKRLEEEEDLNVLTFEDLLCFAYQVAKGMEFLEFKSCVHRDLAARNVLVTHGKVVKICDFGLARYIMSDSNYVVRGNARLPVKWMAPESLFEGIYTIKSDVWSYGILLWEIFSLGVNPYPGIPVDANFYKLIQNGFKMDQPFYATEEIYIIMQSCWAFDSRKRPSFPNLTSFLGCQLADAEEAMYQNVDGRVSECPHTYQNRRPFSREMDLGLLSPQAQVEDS

[6] = target: Vascular endothelial growth factor receptor 3 (Homo sapiens) (UniProt P35916); conditions: at 0.1 µM
[7] = target: Vascular endothelial growth factor receptor 3 (Homo sapiens) (UniProt P35916); conditions: at 1 µM
[8] = target: Macrophage colony-stimulating factor 1 receptor (Homo sapiens) (UniProt P07333); conditions: at 0.1 µM
[9] = target: Macrophage colony-stimulating factor 1 receptor (Homo sapiens) (UniProt P07333); conditions: at 1 µM
[10] = target: Tyrosine-protein kinase Fyn (Homo sapiens) (UniProt P06241); conditions: at 0.1 µM
[11] = target: Tyrosine-protein kinase Fyn (Homo sapiens) (UniProt P06241); conditions: at 1 µM
[12] = target: Tyrosine-protein kinase HCK (Homo sapiens) (UniProt P08631); conditions: at 0.1 µM
[13] = target: Tyrosine-protein kinase HCK (Homo sapiens) (UniProt P08631); conditions: at 1 µM
[14] = target: Insulin-like growth factor 1 receptor (Homo sapiens) (UniProt P08069); conditions: at 0.1 µM
[15] = target: Insulin-like growth factor 1 receptor (Homo sapiens) (UniProt P08069); conditions: at 1 µM
[16] = target: Insulin receptor (Homo sapiens) (UniProt P06213); conditions: at 0.1 µM
[17] = target: Insulin receptor (Homo sapiens) (UniProt P06213); conditions: at 1 µM
[18] = target: Insulin receptor-related protein (Homo sapiens) (UniProt P14616); conditions: at 0.1 µM
[19] = target: Insulin receptor-related protein (Homo sapiens) (UniProt P14616); conditions: at 1 µM
[20] = target: T4, Tyrosine-protein kinase ITK/TSK (Homo sapiens) (UniProt Q08881); conditions: at 0.1 µM;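 also: mean percent inhibition of ITK from the GSK PKIS screen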
T4 sequence (whole entry): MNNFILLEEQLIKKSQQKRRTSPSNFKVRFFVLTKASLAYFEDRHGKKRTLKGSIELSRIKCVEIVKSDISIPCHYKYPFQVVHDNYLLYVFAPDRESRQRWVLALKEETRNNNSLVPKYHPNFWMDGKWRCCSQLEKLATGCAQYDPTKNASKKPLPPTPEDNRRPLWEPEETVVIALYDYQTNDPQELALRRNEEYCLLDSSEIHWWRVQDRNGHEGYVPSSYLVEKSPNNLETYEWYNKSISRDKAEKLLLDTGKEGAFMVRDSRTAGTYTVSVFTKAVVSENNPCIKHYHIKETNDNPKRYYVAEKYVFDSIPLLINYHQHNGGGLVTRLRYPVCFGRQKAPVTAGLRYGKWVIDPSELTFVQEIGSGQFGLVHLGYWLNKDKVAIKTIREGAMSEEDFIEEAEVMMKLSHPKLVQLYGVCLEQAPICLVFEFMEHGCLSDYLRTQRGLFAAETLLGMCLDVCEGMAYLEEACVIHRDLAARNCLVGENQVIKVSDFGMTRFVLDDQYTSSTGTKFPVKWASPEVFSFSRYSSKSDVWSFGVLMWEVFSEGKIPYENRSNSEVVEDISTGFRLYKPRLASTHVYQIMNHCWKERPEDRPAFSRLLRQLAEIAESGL

Chain of Tyrosine-protein kinase Fyn (Homo sapiens) (P06241 2-537 limits assumed): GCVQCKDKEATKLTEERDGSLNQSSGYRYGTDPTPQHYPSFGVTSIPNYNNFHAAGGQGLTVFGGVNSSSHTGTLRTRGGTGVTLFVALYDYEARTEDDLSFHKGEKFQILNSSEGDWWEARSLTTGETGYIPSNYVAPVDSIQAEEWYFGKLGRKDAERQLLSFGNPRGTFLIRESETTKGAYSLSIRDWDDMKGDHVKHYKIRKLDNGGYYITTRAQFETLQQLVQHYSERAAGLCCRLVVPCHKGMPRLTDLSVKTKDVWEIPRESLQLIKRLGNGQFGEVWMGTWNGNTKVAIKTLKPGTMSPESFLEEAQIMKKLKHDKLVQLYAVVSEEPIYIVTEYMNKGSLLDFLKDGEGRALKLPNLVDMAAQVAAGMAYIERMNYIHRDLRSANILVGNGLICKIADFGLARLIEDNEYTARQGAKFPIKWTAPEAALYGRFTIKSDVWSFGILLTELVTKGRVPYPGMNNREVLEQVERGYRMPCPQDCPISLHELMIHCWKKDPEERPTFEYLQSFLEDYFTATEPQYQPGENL
Chain of Insulin receptor (Homo sapiens) (P06213 28-758 limits assumed): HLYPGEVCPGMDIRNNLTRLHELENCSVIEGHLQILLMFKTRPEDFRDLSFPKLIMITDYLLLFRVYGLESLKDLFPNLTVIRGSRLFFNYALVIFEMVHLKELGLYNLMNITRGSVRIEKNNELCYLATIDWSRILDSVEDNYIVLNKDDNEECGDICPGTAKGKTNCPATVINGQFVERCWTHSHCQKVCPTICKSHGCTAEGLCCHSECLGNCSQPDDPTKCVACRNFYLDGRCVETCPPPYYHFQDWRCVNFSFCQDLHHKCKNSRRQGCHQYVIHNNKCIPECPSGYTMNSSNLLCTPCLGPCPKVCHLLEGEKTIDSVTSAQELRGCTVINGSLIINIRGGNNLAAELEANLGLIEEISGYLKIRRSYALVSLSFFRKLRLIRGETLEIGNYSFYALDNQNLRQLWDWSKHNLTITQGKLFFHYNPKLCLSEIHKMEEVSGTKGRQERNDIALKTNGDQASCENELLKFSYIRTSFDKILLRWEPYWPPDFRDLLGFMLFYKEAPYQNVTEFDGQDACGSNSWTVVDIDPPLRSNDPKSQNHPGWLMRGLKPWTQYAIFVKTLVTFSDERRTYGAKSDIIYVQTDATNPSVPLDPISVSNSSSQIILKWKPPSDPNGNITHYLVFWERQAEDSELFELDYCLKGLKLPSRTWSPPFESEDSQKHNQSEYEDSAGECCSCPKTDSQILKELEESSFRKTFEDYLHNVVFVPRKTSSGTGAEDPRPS
Chain of Insulin receptor (Homo sapiens) (P06213 763-1382 limits assumed): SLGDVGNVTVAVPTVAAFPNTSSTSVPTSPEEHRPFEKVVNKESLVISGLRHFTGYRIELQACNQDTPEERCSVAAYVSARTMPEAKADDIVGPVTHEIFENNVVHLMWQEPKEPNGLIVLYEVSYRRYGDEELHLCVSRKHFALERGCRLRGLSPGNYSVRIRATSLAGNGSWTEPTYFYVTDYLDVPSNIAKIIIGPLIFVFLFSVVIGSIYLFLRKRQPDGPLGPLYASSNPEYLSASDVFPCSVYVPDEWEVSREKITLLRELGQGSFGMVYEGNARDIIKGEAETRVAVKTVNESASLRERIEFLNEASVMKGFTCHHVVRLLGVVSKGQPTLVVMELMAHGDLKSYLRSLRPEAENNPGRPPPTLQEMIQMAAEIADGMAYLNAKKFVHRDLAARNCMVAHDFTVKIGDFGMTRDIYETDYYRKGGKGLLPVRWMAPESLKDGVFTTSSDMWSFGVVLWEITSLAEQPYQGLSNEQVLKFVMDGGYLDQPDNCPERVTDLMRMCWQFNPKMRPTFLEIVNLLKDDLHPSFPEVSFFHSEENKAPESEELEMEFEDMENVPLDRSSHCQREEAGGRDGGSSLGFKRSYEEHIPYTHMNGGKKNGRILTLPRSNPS
Chain of Macrophage colony-stimulating factor 1 receptor (Homo sapiens) (P07333 whole entry): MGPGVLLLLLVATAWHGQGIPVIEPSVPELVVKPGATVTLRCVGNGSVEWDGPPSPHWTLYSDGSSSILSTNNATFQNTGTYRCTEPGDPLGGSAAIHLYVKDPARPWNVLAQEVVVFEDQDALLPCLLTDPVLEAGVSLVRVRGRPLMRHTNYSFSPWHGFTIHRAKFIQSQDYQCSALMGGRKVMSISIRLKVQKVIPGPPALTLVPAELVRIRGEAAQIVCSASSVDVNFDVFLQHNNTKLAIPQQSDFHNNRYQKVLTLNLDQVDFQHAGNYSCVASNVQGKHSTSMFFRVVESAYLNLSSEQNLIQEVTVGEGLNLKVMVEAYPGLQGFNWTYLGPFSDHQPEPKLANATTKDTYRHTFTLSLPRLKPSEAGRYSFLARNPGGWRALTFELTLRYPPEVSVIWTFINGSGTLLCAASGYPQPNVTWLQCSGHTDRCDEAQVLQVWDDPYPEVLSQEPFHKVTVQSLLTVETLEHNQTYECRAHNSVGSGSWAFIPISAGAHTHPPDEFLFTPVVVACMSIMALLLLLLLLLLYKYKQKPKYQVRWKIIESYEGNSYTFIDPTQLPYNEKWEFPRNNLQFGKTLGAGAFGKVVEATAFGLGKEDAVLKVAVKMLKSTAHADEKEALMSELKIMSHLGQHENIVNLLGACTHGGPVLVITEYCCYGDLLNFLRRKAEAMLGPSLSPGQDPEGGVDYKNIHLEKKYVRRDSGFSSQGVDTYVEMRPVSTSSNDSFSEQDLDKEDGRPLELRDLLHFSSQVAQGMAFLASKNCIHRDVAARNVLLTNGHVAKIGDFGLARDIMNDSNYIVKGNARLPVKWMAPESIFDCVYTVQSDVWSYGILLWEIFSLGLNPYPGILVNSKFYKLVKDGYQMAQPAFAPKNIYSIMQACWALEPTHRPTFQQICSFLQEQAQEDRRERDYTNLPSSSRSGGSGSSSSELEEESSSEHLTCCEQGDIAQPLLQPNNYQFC
Chain of Insulin-like growth factor 1 receptor (Homo sapiens) (P08069 31-736 limits assumed): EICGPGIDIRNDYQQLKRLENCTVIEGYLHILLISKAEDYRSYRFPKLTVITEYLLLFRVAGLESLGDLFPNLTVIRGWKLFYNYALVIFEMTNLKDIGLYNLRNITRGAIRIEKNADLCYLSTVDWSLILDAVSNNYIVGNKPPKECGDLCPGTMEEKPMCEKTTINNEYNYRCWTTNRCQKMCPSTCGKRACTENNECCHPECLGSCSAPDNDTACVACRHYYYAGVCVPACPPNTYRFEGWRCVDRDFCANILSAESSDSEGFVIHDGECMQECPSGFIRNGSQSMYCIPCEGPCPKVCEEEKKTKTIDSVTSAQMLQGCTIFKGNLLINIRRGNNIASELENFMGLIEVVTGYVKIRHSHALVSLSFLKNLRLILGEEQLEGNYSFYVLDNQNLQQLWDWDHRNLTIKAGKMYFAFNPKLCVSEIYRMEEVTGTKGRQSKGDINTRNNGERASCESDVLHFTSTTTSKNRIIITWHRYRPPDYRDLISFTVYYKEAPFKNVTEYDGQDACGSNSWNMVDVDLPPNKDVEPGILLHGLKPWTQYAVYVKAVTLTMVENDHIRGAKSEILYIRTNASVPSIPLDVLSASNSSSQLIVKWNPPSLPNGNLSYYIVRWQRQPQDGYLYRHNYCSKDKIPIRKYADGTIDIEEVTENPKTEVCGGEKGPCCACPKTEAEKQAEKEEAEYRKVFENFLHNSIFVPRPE
Chain of Insulin-like growth factor 1 receptor (Homo sapiens) (P08069 741-1367 limits assumed): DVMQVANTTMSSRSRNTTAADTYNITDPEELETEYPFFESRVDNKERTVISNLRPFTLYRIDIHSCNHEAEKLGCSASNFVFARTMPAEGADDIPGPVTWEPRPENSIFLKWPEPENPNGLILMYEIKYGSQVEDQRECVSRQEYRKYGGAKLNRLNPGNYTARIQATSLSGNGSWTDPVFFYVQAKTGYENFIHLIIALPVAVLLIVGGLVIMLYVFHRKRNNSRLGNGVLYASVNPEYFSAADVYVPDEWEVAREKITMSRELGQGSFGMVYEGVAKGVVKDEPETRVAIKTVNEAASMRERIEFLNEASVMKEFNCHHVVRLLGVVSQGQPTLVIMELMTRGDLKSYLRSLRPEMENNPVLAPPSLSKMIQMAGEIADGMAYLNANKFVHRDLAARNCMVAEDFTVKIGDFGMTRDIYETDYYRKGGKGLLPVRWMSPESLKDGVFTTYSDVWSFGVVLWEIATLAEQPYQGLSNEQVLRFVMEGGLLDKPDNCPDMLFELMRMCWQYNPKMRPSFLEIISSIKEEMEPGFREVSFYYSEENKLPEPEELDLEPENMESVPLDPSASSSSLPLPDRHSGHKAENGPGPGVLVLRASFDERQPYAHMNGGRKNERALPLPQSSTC
Chain of Serine/threonine-protein kinase PLK1 (Homo sapiens) (P53350 whole entry): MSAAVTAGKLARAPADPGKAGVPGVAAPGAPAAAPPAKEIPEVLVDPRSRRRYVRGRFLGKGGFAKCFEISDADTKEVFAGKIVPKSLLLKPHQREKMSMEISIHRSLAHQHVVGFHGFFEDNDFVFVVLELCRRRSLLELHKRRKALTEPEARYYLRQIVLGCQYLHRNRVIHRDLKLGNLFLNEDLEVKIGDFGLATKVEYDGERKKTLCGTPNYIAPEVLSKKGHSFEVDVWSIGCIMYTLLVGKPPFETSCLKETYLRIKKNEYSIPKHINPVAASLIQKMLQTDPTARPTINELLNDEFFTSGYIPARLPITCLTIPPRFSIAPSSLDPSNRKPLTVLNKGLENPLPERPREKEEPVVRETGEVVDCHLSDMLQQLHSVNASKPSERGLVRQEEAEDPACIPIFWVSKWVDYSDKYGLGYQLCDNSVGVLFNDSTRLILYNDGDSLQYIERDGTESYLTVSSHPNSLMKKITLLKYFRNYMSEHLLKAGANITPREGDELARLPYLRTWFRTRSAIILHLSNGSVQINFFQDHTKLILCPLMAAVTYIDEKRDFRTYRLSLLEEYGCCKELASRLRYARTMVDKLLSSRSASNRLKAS

SMILES	inhibition [1] [%]	inhibition [2] [%]	inhibition [3] [%]	inhibition [4] [%]	inhibition [5] [%]	inhibition [6] [%]	inhibition [7] [%]	inhibition [8] [%]	inhibition [9] [%]	inhibition [10] [%]	inhibition [11] [%]	inhibition [12] [%]	inhibition [13] [%]	inhibition [14] [%]	inhibition [15] [%]	inhibition [16] [%]	inhibition [17] [%]	inhibition [18] [%]	inhibition [19] [%]	inhibition [20] [%]
COC(=O)Nc1nc2ccc(Sc3ccc(NC(=O)Nc4cc(C(F)(F)F)ccc4F)cc3)cc2[nH]1	-0.45	-0.3	0.84	1.23	6.34	14.8	21.7	0.81	3.42	-1.41	3.27	39.5	14.4	10.6	6.91	2.28	-0.75	1.45	-0.55	0.19
Fc1ccc(-c2ncn(C3CCNCC3)c2-c2ccnc(Oc3ccc(Oc4ccccc4)cc3)n2)cc1	4.8	4.45	6.8	6.67	-1.89	3.28	1.1	2.27	3.02	2.65	5.66	5.33	8.1	5.31	1.58	7.04	3.44	1.91	3.32	3.37
Nc1nccc(-c2c(-c3ccc(F)cc3)ncn2C2CCC(O)CC2)n1 (stereo not given)	-1.68	-2.32	-1.2	-4.27	0.98	1.39	-0.22	2.19	14.7	1.57	6.58	1.96	12.7	-1.46	-1.17	0.89	-0.36	-0.97	-2.71	-0.36
O=C(Nc1n[nH]c2cc(-c3ccccc3)ccc12)C1CC1	5.87	5.16	2.83	5.95	4.54	16.2	16.9	4.54	5.1	1.14	5.27	8.61	15.8	10.5	11.2	3.96	5.84	2.53	0.58	1.56
COc1cccc(/C=N/Nc2ncnc3c2cnn3-c2cccc(OC)c2)c1	11.2	5.9	5.49	7.19	7.24	1.81	-0.55	1.79	6.37	2.39	7.98	4.96	6.95	2.01	1.32	6.27	3.35	1.18	1.31	0.35
O=C(Nc1n[nH]c2nc(-c3ccc(O)cc3)c(Br)cc12)C1CC1	13.2	6.21	5.59	10.2	27.1	18.3	60.9	3.87	6.92	5.98	14.5	12.2	28.4	5.22	5.83	7.55	6.22	1.99	1.59	2.89
